This passage reports inhibition results from PubChem BioAssay AID602409 (Sanford-Burnham Center for Chemical Genomics, 2012).

Structures are written as SMILES. The list shows a part of the results. Active and inactive are the calls of the source.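 The calls were made as follows: active = mean inhibition over four retests above 40%; inactive = the rest.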

The target in this assay is C-X-C chemokine receptor type 6 (Homo sapiens) (UniProt O00574). The assay is described as follows: CXCR6 beta-arrestin signal inhibition by hits – cell-based, single concentration, luminescence, confirmation (AID 602409).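 Also: receptor stimulated with 10 nM CXCL16 agonist; beta-galactosidase fragment complementation upon beta-arrestin recruitment to receptor; plate controls were CXCL16 plus DMSO for no effect and DMSO without CXCL16 for full effect.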 To be noted: CHO-K1 CXCR6 PathHunter beta-arrestin, at 20 µM, active compounds read high.
Chain of C-X-C chemokine receptor type 6 (Homo sapiens) (O00574 whole entry, looked up, the tested form may be a part): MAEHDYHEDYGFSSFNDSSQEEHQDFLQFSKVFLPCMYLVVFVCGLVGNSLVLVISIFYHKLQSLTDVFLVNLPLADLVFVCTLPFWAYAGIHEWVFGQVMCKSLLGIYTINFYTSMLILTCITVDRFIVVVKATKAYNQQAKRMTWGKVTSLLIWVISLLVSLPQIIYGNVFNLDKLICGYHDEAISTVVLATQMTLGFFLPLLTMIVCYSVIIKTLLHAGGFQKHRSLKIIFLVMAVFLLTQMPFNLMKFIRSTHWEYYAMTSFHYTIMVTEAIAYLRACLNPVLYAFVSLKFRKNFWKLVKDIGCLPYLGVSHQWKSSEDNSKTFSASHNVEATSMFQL

For `CC(=O)OC1C2(CC3N4C(=O)C5(CO)SSC4(CC31O)C(=O)N5C)OC(C)C(C)(C)C2=O` (stereo unspecified), the inhibition was 68.1% (active).
